Results from PubChem BioAssay (NCI).
This is part of a sample that, as a whole, favours compounds with a hit. Of some 79,000 tested, about 15% had one in any assay. A number with no mark means an inactive call. The source made the active and inactive calls. Cut-off read from the data, not from the text of the source: active = growth inhibition above about 70%; inactive = the rest.

Experiments:
[1] = NCI Yeast Anticancer Drug Screen. Data for the rad50 strain (AID 155);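 note: 0% = growth of vehicle-only cultures of the same strain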; conditions: S. cerevisiae rad50 strain growth inhibition, hits give high values
Method in brief: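 DNA repair mutant yeast, compound exposure, growth read-out; inhibition is taken relative to vehicle.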

[2] = NCI Yeast Anticancer Drug Screen. Data for the mec2-1 strain (AID 157); conditions: S. cerevisiae mec2-1 strain, hits give high values
Method in brief: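 Using mec2-1 yeast: add compound, measure growth, express inhibition versus vehicle-treated cultures.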

[3] = NCI Yeast Anticancer Drug Screen. Data for the sgs1 mgt1 strain (AID 161);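 note: 0% = growth of cultures given vehicle only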; conditions: S. cerevisiae sgs1 mgt1 strain, hits give high values
Method in brief: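 Growth of a repair-deficient yeast mutant was monitored after compound treatment and expressed as inhibition relative to vehicle-treated cultures.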

[4] = NCI Yeast Anticancer Drug Screen. Data for the cln2 rad14 strain (AID 165);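 note: 0% = growth equal to vehicle treated cultures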; conditions: S. cerevisiae cln2 rad14 strain, hits give high values
Method in brief: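 Yeast strain cln2 rad14, bearing defects in cell cycle control and DNA repair, serves as the test system; values reflect growth inhibition compared with vehicle.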

[5] = NCI Yeast Anticancer Drug Screen. Data for the bub3 strain (AID 167); conditions: S. cerevisiae bub3 mutant strain, hits give high values
Method in brief: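 In this screen, a yeast mutant lacking normal mitotic checkpoint function is challenged with compound. Relative growth versus vehicle gives the inhibition value.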

[6] = NCI Yeast Anticancer Drug Screen. Data for the mlh1 rad18 strain (AID 175); conditions: S. cerevisiae mlh1 rad18 strain growth inhibition, hits give high values
Method in brief: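 Steps: expose repair-defective yeast to compound; measure growth; express inhibition against vehicle-treated controls.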

[7] = at 5.0 µM (retest, dose inferred, filed as 0.5)
[8] = at 50.0 µM (retest, dose inferred, filed as 5.0)

| SMILES | growth inhibition [1, 7] | growth inhibition [1, 8] | growth inhibition ([1]; at 50.0 µM) | growth inhibition [2, 7] | growth inhibition [2, 8] | growth inhibition ([2]; at 50.0 µM) | growth inhibition [3, 7] | growth inhibition [3, 8] | growth inhibition ([3]; at 50.0 µM) | growth inhibition [4, 7] | growth inhibition [4, 8] | growth inhibition ([4]; at 50.0 µM) | growth inhibition [5, 7] | growth inhibition [5, 8] | growth inhibition ([5]; at 50.0 µM) | growth inhibition [6, 7] | growth inhibition [6, 8] | growth inhibition ([6]; at 50.0 µM) |
| --- | --- | --- | --- | --- | --- | --- | --- | --- | --- | --- | --- | --- | --- | --- | --- | --- | --- | --- |
| C=C1C2Oc3ccccc3C1N(c1ccccc1)O2 (configuration not stated) | 9% | 23% | 35% | 8% | 35% | 19.9% | 4% | 62% | 66% | 4% | 24% | 39.1% | 1% | 26% | 9.45% | 5% | 35% | 70.5% (active) |
| CC1CCCC(C(O)(C(=O)O)C2CCCC(C)C2)C1 (configuration not stated) | 15% | 72% (active) | 66.3% | 29% | 81% (active) | 43% | 8% | 70% (active) | 56.5% | 68% | 98% (active) | 33.2% | 14% | 97% (active) | 25.4% | 15% | 79% (active) | 69.7% |
| Cc1ccc(NC(=O)Cc2nc3ccccc3s2)c(C)c1 | 7% | 99% (active) | 98.7% (active) | 9% | 98% (active) | 99.3% (active) | 20% | 99% (active) | 99.5% (active) | 6% | 91% (active) | 95.7% (active) | 29% | 99% (active) | 99% (active) | 14% | 99% (active) | 99% (active) |
| CC/C(=N\NC(=S)SC)c1ccccn1 | 24% | 96% (active) | -13.7% | 16% | 96% (active) | -5.4% | 24% | 96% (active) | 88.9% (active) | 24% | 97% (active) | 88.7% (active) | 18% | 96% (active) | 86.2% (active) | 25% | 96% (active) | 87% (active) |
| CCOC(=O)C1=NNC(C(=O)c2ccccc2)C1c1ccccc1 (configuration not stated) | 3% | 49% | 33.2% | 10% | 55% | 19.6% | 20% | 83% (active) | 81.2% (active) | 4% | 19% | -20.3% | 8% | 40% | 81.8% (active) | 12% | 82% (active) | 68.8% |
| C1=CC2C(c3cccc4ccccc34)O[C@H]2O1 (some centres not stated) | 39% | 99% (active) | 98.8% (active) | 11% | 99% (active) | 98.5% (active) | 13% | 99% (active) | 98.8% (active) | 7% | 98% (active) | 98.8% (active) | 3% | 99% (active) | 98.4% (active) | 28% | 99% (active) | 98.3% (active) |
| NC1NCCC(=O)N1CCc1c[nH]c2ccccc12 (configuration not stated) | -18% | 99% (active) | 65.9% | 7% | 100% (active) | 54.9% | -22% | 99% (active) | 54.4% | 31% | 99% (active) | 22.3% | -26% | 100% (active) | 74.5% (active) | -12% | 100% (active) | 53.6% |
| CC1CC(N)=NC1C(=O)NCCC#N (configuration not stated) | 20% | 8% | 10.9% | 27% | 8% | 3.25% | 38% | 17% | 64.1% | 14% | 2% | 72% (active) | 25% | -12% | 62.6% | 30% | 11% | 66.7% |
| Brc1cc2c(c(Br)c1Br)C(Br)(Br)C(c1ccccc1)=N2 | 6% | 80% (active) | 73.3% (active) | 10% | 85% (active) | 58.1% | 25% | 85% (active) | 78.6% (active) | 3% | 32% | 60.4% | 1% | 90% (active) | 27.6% | 13% | 89% (active) | 75.3% (active) |
| CC1CCC(NCCOC(=O)c2ccc([N+](=O)[O-])cc2)CC1 (configuration not stated) | 2% | 23% | 70.8% (active) | 1% | 18% | -2.9% | 1% | 24% | 54.5% | -75% | 41% | 31.9% | -8% | -71% | 17.6% | -3% | 6% | 42.9% |
| COc1ccc(/C(Cl)=C(\C=O)c2ccc(Cl)cc2)cc1 | 17% | 17% | -4.05% | -10% | 2% | 7.7% | -17% | 22% | 27.8% | 12% | 26% | -8.85% | 18% | 54% | 28.1% | -6% | 27% | 19.8% |
| CC(/C=C/C(O)=C1/C(=O)CNC1=O)=C\[C@@H](C)[C@H]1O[C@@]2(C)O[C@H](C(=O)[C@@H]3O[C@@]32C)[C@@H]1C | 98% (active) | 99% (active) | 91.8% (active) | 99% (active) | 99% (active) | 94.5% (active) | 98% (active) | 98% (active) | 94.2% (active) | 97% (active) | 95% (active) | 90.8% (active) | 98% (active) | 99% (active) | 93.4% (active) | 98% (active) | 98% (active) | 90.3% (active) |
| CCCCCN=Cc1c(O)c(O)c(C(C)C)c2cc(C)c(-c3c(C)cc4c(C(C)C)c(O)c(O)c(C=NCCCCC)c4c3O)c(O)c12 | 2% | 43% | 14.8% | -44% | 17% | 62.9% | 2% | 50% | 71.8% (active) | 1% | 11% | 20.4% | -2% | 40% | 30% | 1% | 25% | 68.5% |
| COc1ccc(NCCN(C)C)c2c(=O)c3ccccc3sc12 | 13% | 53% | 90.4% (active) | 1% | 45% | 37.4% | -1% | 39% | 41.6% | -3% | 16% | -1.05% | -7% | 0% | 50.2% | -3% | 43% | 69.4% |
| Cc1c(O)c(Br)c(C)c(O)c1Br (tested in a mixture with another compound) | 0% | 85% (active) | 75.8% (active) | 21% | 69% | 49.8% | -2% | 90% (active) | 80.6% (active) | -2% | 47% | 1.05% | 1% | 77% (active) | 61.6% | 8% | 86% (active) | 62.1% |
| O=S(=O)(c1ccccc1)n1cc(C[P+](c2ccccc2)(c2ccccc2)c2ccccc2)c2ccccc21 | 21% | 99% (active) | 99.3% (active) | -1% | 99% (active) | 99.5% (active) | 20% | 98% (active) | 99.5% (active) | 8% | 99% (active) | 98.1% (active) | 10% | 99% (active) | 99.4% (active) | 27% | 99% (active) | 99.3% (active) |
| Cc1cccc2c1C(=O)N(CC[P+](c1ccccc1)(c1ccccc1)c1ccccc1)C2=O | 77% (active) | 85% (active) | 58.1% | 58% | 87% (active) | 70.3% (active) | 70% (active) | 93% (active) | 61.9% | 58% | 91% (active) | 35.3% | 80% (active) | 95% (active) | 70.5% (active) | 64% | 86% (active) | 67.9% |
| CCCCCCCCCCCCCCCCCC(=O)OCCN1C(=O)c2ccccc2C1=O | -1% | 4% | -5.4% | 10% | -10% | 9.15% | 5% | 12% | 17.7% | -1% | -6% | 71.7% (active) | -4% | -8% | 44% | -2% | -11% | 43.3% |
| N#CC(c1ccc(Cl)cc1)c1ccc([N+](=O)[O-])cc1 (configuration not stated) | -12% | 52% | 40.9% | -16% | 37% | 20.5% | 2% | 84% (active) | 60.9% | -4% | 53% | 3.95% | 2% | 86% (active) | 64.3% | -5% | 88% (active) | 45.5% |
